Screening data deposited in PubChem BioAssay by several laboratories.
Rows were chosen to be rich in hits. Some 3.5% of all compounds tested hit in one or more screens of this group.
ERa coact inh – blocks coactivator binding to human estrogen receptor alpha; P03372; TR-FRET ER-alpha LBD / SRC-1 peptide, estradiol-bound; inhibition, % at 25.6 µM; 86,000 compounds, 1.7% hits; in the data active means inhibition above about 50%;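 further: 0% = receptor plus peptide control and 100% = peptide only without receptor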
MT1-MMP txn act – MT1-MMP promoter transcription activation; HT1080 MT1-MMP promoter luciferase reporter, luminescence, overnight; hits give high values; activation factor at 10 µM; 86,000 compounds, 0.16% hits;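 active means activation factor of at least 2 for MT1-MMP transcription at 10 µM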
ERb coact inh – ER-beta (human) coactivator binding inhibition; 86,000 compounds, 1.3% hits; Q92731; AID 633; TR-FRET ER-beta LBD / SRC1-Cy5 peptide binding; receptor agonist-loaded with 1 µM estradiol; inhibition, % at 25.6 µM;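 active means compounds whose percent inhibition of the receptor-coactivator binding signal exceeds about 50% in the single-dose screen, limit read from the data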;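 further: 0% = receptor plus peptide wells without compound and 100% = peptide-only wells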
Target sequence (Q92731 whole entry, looked up, the tested form may be a part): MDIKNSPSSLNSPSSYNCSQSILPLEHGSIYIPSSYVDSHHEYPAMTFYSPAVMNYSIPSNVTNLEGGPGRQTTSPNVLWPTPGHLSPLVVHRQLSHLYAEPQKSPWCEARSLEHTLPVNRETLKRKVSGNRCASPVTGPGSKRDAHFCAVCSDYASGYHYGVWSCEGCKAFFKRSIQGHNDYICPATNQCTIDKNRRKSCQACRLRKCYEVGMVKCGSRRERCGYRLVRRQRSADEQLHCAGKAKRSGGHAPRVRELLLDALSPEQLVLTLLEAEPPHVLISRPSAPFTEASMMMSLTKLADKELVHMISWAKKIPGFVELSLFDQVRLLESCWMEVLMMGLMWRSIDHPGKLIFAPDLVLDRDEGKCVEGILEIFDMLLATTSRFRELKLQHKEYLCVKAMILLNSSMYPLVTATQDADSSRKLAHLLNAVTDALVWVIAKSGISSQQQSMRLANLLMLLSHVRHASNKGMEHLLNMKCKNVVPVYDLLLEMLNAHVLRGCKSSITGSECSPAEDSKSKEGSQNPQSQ
Smad3 FoxH1 inh – Smad3 (human) transcription factor binding inhibition. 88,000 compounds, 0.29% hits. P84022. inhibition, % at 25 µM. TR-FRET Smad3/Dy647-FoxH1 peptide binding, europium anti-His;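 active means compounds that reduce the energy-transfer binding signal between the protein and its labelled peptide by more than half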;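 further: 0% = Smad3 plus labelled peptide maximal FRET and 100% = peptide-only background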
MMP-13 inhibitor – MMP13 (human) collagenase inhibition. AID 570. inhibition, % at 4 µM. MMP-13 fTHP FRET cleavage, Mca fluorescence. P45452. 65,000 compounds, 0.07% hits;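 active means inhibition above the mean of compound-free control plate wells plus 3 SD, cut at about 14% in these data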;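 further: 0% = DMSO wells and 100% = wells with reference MMP-13 inhibitor after basal subtraction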
ERa SRC1 pot – enhances coactivator binding to human estrogen receptor alpha; TR-FRET ERalpha-LBD/SRC-Cy5 coactivator binding, 2 h; 100 = basal binding, no effect; P03372; coactivator binding (% of control), % at 25.6 µM; 86,000 compounds, 1.3% hits; in the data active means activity above about 200%;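 further: binding measured in presence of low estradiol as agonist stimulus; 0% = peptide alone without receptor and 100% = receptor with peptide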
Active calls of the source: *; i = inactive; / = no result given; [ ] = another dose, or the depositor's remark.

SMILES | ERa coact inh | MT1-MMP txn act | ERb coact inh | Smad3 FoxH1 inh | MMP-13 inhibitor | ERa SRC1 pot
FC(F)(F)c1cccnc1N1CCN(c2ncnc3nc[nH]c23)CC1 | 56*[fluorescence artefact?] | 1.1 | -13 | -7 | 7 | 74
C[N+]1(CCCCCCC(=O)/C=N/O)CCCCCC1 | 4 | 1.2 | -7 | 8 | / | 104
COc1cccc(-c2nc(N3CCC(C)CC3)c3ccccc3n2)c1O | / | 1.5 | / | / | 2 | /
CC(C)C(=O)c1cn(CC(=O)NCC2CCCO2)c2ccccc12 (centres undefined) | -4 | 1.2 | -3 | 2 | 2 | 112
COc1ccc2c(OC)cc(-c3ccccc3)nc2c1 | -5 | 1 | -4 | -5 | / | 87
CCc1c(C)sc(NC(=O)c2cnn3cccnc23)c1C#N | 36 | 1.2 | 32 | 5 | 5 | 262*[fluorescence artefact?]
O=C(Nc1ccccc1C(=O)NC1CCCCC1)c1ccco1 | 12 | 1 | 18 | 2 | / | 75
CCN(CC)c1ccc(-c2nnc(SCC(=O)Nc3ccccc3C#N)n2-c2ccccc2)cc1 | 52*[fluorescence artefact?] | 1.2 | 29 | -4 | / | 104
C=CCn1c(Cc2cccs2)nnc1SCC(=O)Nc1ccc(C(=O)OCC)cc1 | -2 | 1 | -1 | -4 | 6 | 112
Cc1ccc(NC(=O)CN(c2ccccc2)S(=O)(=O)N(C)C)cc1C | 32 | 1.1 | 3 | 9 | / | 95
CCCCNC(=O)NC1C(NC(=O)NCCCC)N(C)C(=O)N1C (centres undefined) | / | 1 | / | / | 0 | /
CCn1c(Cc2ccc(OC)cc2)nnc1SCC(=O)N1CCN(c2ccccc2)CC1 | -8 | 1.2 | -14 | 3 | / | 591*[fluorescence artefact?]
CCOCCCn1c(=N)c(C(=O)NCc2ccc3c(c2)OCO3)cc2c(=O)n3cccc(C)c3nc21 | 30 | 1.2 | 29 | -3 | -48 | 92
Cc1cc(NC(=O)CN2CC3CC(C2)c2cccc(=O)n2C3)nc2c1c(=O)oc1ccccc12 (centres undefined) | 61*[fluorescence artefact?] | 1.1 | 58* | 11 | 0 | 47
O=c1[nH]c(SCc2ccc(Cl)cc2)nc2c1CCC2 | -7 | 1.5 | 3 | 4 | 33* | 97
CC(C)(C)c1csc(NC(=O)c2ccc3nccnc3c2)n1 | 9 | 2* | -3 | 17 | / | 113
CCOC(=O)Cn1nc(Cc2ccccc2)c2ccccc2c1=O | 1 | 0.9 | 4 | -6 | / | 93
O=C1c2ccccc2C(=O)N1CCCc1nc(-c2ccccn2)no1 | 6 | 1.4 | -1 | -2 | 0 | 105
O=C1C2C3C=CC(C3)C2C(=O)N1c1cccc(N2C(=O)C3C4C=CC(C4)C3C2=O)n1 (centres undefined) | 5 | 1.1 | 14 | 1 | 4 | 92
COc1ccc(N(CC(=O)NCc2ccco2)S(C)(=O)=O)cc1 | -7 | 0.9 | 99*[fluorescence artefact?] | -3 | -3 | 96
COc1ccccc1NC(=O)Cn1nnc(-c2ccccc2NC(=O)c2cccs2)n1 | -15 | 1.2 | -5 | 13 | -5 | 339*[fluorescence artefact?]
COc1ccc(CNc2nc3c(c(=O)n(Cc4ccc(Cl)cc4)c(=O)n3C)n2C)cc1 | 7 | 0.7 | 0 | -9 | 2 | 132
CCn1c(SCC(=O)NCC(=O)Nc2ccc(F)cc2)nnc1-c1cccs1 | -9 | 1.1 | 1 | -3 | 0 | 103
CCNC(=O)Cc1ccc(NS(=O)(=O)c2ccc(F)cc2)cc1 | -1 | 1.1 | -4 | 4 | -2 | 126
O=C(CCc1ccccc1)Nc1nnc(-c2cccs2)o1 | 0 | 1.1 | 70* | 1 | -6 | 97
SMILES | ERa coact inh | MT1-MMP txn act | ERb coact inh | Smad3 FoxH1 inh | MMP-13 inhibitor | ERa SRC1 pot
COc1ccc(N(C)C(=O)CC2(CC(=O)O)CCCCC2)cc1 | -9 | 1.3 | -4 | -4 | -1 | 128
C=CCn1c(NC(=O)c2ccccc2Cl)c(C#N)c2nc3ccccc3nc21 | -12 | 1.1 | -7 | 34 | -18 | 76
CC1(C)CC(=O)c2c(oc3cc(O)c(O)cc23)C1 | 27 | 1 | 58*[fluorescence artefact?] | 7 | / | 71
Cc1ccc2c(c1)c1c3n2CCN(C(=O)C2CC2)C3CCC1 (centres undefined) | 2 | 1 | -1 | 11 | -26 | 98
Cc1nn(-c2ccccc2)c(C)c1NC(=O)Cc1cccs1 | 59*[fluorescence artefact?] | 1.1 | 53* | 5 | 5 | 62
COc1cccc(-c2nnc3n2N=C(c2cccc(Br)c2)CS3)c1 | 22 | 1.1 | -1 | 2 | 0 | 99
Cc1nccn1-c1ncnc2sc3c(c12)CCCC3 | 1 | 1.1 | 63* | 5 | 1 | 93
CCOC(=O)CN1C=C(c2ccc3ccccc3n2)C(C[N+](=O)[O-])c2ccccc21 (centres undefined) | -2 | 1.6 | -5 | 12 | / | 90
COc1cc(-c2noc(-c3cccc(Cl)c3)n2)cc(OC)c1OC | 5 | 1.1 | 16 | -3 | 5 | 233*
CCOC(=O)/C=C1\SCC(=O)N1CC(=O)c1ccc[nH]1 | 87*[fluorescence artefact?] | 1.1 | 64*[fluorescence artefact?] | 9 | 0 | 33
CCN(C(=O)c1cc2ccccc2oc1=O)c1cccc(C)c1 | 2 | 1.2 | 11 | -1 | / | 106
CCSc1nnc(NC(=O)C(Cc2ccccc2)n2cccc2)s1 (centres undefined) | -7 | 1.1 | -8 | -28 | -2 | 249*[fluorescence artefact?]
Cc1cccc(-c2nc(CN3CCCC(C(=O)NC4CCCCCC4)C3)c(C)o2)c1 (centres undefined) | -6 | 1.1 | -7 | 7 | 3 | 90
Cc1cc(SCC(=O)N2CCC(c3noc4ccc(F)cc34)CC2)nc2ccccc12 | 41 | / | 49 | 6 | 1 | 124
O=C/C(=C\Nc1ccc(Cl)cn1)c1nc2ccccc2o1 | 54*[fluorescence artefact?] | 1.4 | 32 | -6 | / | 165
O=C(C1COc2ccccc2O1)N1CCc2ccccc21 (centres undefined) | 21 | 1.5 | 34 | 12 | 0 | 345*[fluorescence artefact?]
O=C(Nc1ccc(F)cc1)C1CCC(N2C(=O)c3ccccc3C2=O)CC1 (centres undefined) | 10 | / | -5 | 4 | / | 126
O=C(COC(=O)c1ccc(S(=O)(=O)N2CCOCC2)cc1)Nc1nc(-c2ccccc2)cs1 | 26 | 1.1 | 35 | 9 | 1 | 139
CC(C)(C)c1ccc2c(c1)OCC(C(=O)O)O2 (centres undefined) | 5 | 1.2 | 0 | 7 | 2 | 121
O=C(Nc1ccc2c(c1)OCO2)C1Cc2ccccc2CN1S(=O)(=O)c1cccs1 (centres undefined) | 79*[fluorescence artefact?] | 1.5 | 41 | -6 | -5 | 60
O=C(Nc1ccccc1[N+](=O)[O-])C1=C(O)CCn2c1nc1ccccc12 | 63* | 0.9 | 49 | 51* | / | 147
Cc1nnc(Nc2ccc3c(c2)ncn3C)c2ccccc12 | -25 | 1.3 | -20 | -2 | 3 | 103
CCn1c(SCC(=O)O)nc2sc3c(c2c1=O)CCC3 | 91*[fluorescence artefact?] | 0.9 | 91*[fluorescence artefact?] | 16 | -1 | 6
N#Cc1cn(CC(=O)NCCc2c[nH]c3ccccc23)c2ccccc12 | -15 | 1.4 | 3 | 3 | 3 | 99
CC1CC(C)(C)NCc2ccccc21 (centres undefined) | 2 | 1.1 | 88*[fluorescence artefact?] | 2 | 4 | 106
COc1ccc(N=Cc2c(O)[nH]c3ccccc23)cc1 | 4 | 1.3 | 0 | -1 | / | 107
O=C(Nc1cnc2ccccc2c1)c1ccco1 | 57* | 0.8 | -5 | -6 | 5 | 117
CN(C(=O)CSC1=NCCS1)c1ccccc1 | -7 | 1 | -4 | 4 | / | 101
